Results reported in PubChem BioAssay (NCATS).
Inconclusive results are not listed. Calls of active or inactive are those of the source. Calls come from the whole dose curve; as a rule, active = well fitted cell-killing curve with a large enough effect; inconclusive = small, poorly fitted or top-dose-only effect, or effect the other way; inactive = no such curve, though single readings can be large or run the other way.

Test: Quantitative High-Throughput drug screen in 47 multiple myeloma cell lines against the NCATS MIPE library collection: PCM6_Riken cell viability assay (AID 1919870)
Conditions: CellTiter-Glo ATP, 48 h; series mostly up to 45.8 µM
In short: (§1)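 Cells were exposed to library compounds for 48 hours, after which ATP was measured by CellTiter-Glo. Signal was taken as median relative luminescence units.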
Note: nearly all actives have a fitted effect of over 30% in size.
Potency is the fitted concentration of half-maximal effect.

| Structure (SMILES) | Potency |
| --- | --- |
| CCN1CCC(n2cc(CNc3cc(Cl)c4ncc(C#N)c(Nc5ccc(F)c(Cl)c5)c4c3)nn2)CC1 | 20.9 µM (active) |
| Nc1ncnc2c1ncn2[C@@H]1O[C@H](CO)[C@@H](O)[C@@H]1O | 1.18 µM (active) |
| C#CCN(C)CC1=Cc2ccccc2Oc2ccccc21 | inactive |
| CN[C@@H]1CN(c2ccc3c(=O)c(C(=O)O)cn(-c4nccs4)c3n2)C[C@@H]1OC | 3.23 µM (active) |
| CNc1nc(Nc2ccc(C(=O)N3CCOCC3)cc2OC)ncc1Cl | 16.6 µM (active) |
| O=C(C=Cc1ccc(O)cc1)c1ccc(O)cc1O | 16.6 µM (active) |
| COc1ccc2c(c1)CC[C@H]1[C@@H]2CC[C@]2(C)[C@@H](NCCCCCCN3C(=O)C=CC3=O)CC[C@H]12 | inactive |
| CO[C@H]1C=CO[C@@]2(C)Oc3c(C)c(O)c4c(O)c(c(C=NN5CCN(C)CC5)c(O)c4c3C2=O)NC(=O)C(C)=CC=C[C@H](C)[C@H](O)[C@@H](C)[C@@H](O)[C@@H](C)[C@H](OC(C)=O)[C@H]1C | inactive |
| COc1ccc(C=CC(=O)Nc2ccccc2C(=O)O)cc1OC | inactive |
| CNC(=O)[C@H](Cc1ccccc1)NC(=O)[C@H](CC(C)C)[C@H](CSc1cccs1)C(=O)NO | 13.2 µM (active) |
| O=C(O)Cc1cccc(OCCCN(Cc2cccc(C(F)(F)F)c2Cl)CC(c2ccccc2)c2ccccc2)c1 | 18.7 µM (active) |
| CCC[C@H](N[C@@H](C)C(=O)N1[C@@H]2CCCC[C@H]2C[C@H]1C(=O)O)C(=O)OCC | inactive |
| FC(F)(F)c1ccc(C=Cc2nc(COc3ccc(CCCCn4ccnn4)cc3)co2)cc1 | 0.0118 µM (active) |
| CO[C@H]1O[C@@H]2O[C@@]3(C)CC[C@@H]4[C@@H](C)CC[C@@H]([C@H]1C)[C@@]24OO3 | inactive |
| NC(=O)c1noc([C@H](CCCC2CCCCC2)CC(=O)NO)n1 | 16.6 µM (active) |
| Oc1ccc(C=Cc2cc(O)cc(O)c2)cc1 | inactive |

Test: Quantitative High-Throughput drug screen in 47 multiple myeloma cell lines against the NCATS MIPE library collection: RPMI8226_ATCC cell viability assay (AID 1919871)
Conditions: RPMI8226 myeloma viability, CellTiter-Glo ATP luminescence, 48 h; series mostly up to 45.8 µM
In short: as §1

| Structure (SMILES) | Potency |
| --- | --- |
| CC[C@H](CC#N)OC(=O)N[C@@H](C)c1cccc(NC(=O)Nc2ccc(-c3cnco3)c(OC)c2)c1 | 2.64 µM (active) |
| Cc1ccccc1C(=O)c1ccc(Nc2ccc(Br)cc2N)cc1Cl | 11.8 µM (active) |
| CCN1CCC(n2cc(CNc3cc(Cl)c4ncc(C#N)c(Nc5ccc(F)c(Cl)c5)c4c3)nn2)CC1 | 16.6 µM (active) |
| O=C1CN2Cc3c(ccc(Cl)c3Cl)N=C2N1 | 18.7 µM (active) |
| COc1ccc(-c2ccc3ncc4c(c3c2)n(-c2ccc(N3CCNCC3)c(C(F)(F)F)c2)c(=O)n4C)cn1 | 0.332 µM (active) |
| CCc1cccc(CC)c1NC(=O)N1Cc2[nH]nc(NC(=O)c3ccc(N4CCN(C)CC4)cc3)c2C1 | 18.7 µM (active) |
| COc1cc(N2CCN(C)CC2)ccc1Nc1nc(N)c(C(=O)c2c(Cl)cccc2Cl)s1 | inactive |
| Nc1ncnc2c1ncn2[C@@H]1O[C@H](CO)[C@@H](O)[C@@H]1O | inactive |
| C#CCN(C)CC1=Cc2ccccc2Oc2ccccc21 | inactive |
| COc1ccc(CCN(C)CCCOc2ccc(S(=O)(=O)c3[nH]c4ccccc4c3C(C)C)cc2)cc1OC | 18.7 µM (active) |
| N#Cc1ccc(Oc2ccc3c(c2)COB3O)cc1 | inactive |
| CN[C@@H]1CN(c2ccc3c(=O)c(C(=O)O)cn(-c4nccs4)c3n2)C[C@@H]1OC | 12.9 µM (active) |
| CO[C@H]1C=CO[C@@]2(C)Oc3c(C)c(O)c4c(O)c(c(C=NN5CCN(C)CC5)c(O)c4c3C2=O)NC(=O)C(C)=CC=C[C@H](C)[C@H](O)[C@@H](C)[C@@H](O)[C@@H](C)[C@H](OC(C)=O)[C@H]1C | inactive |
| COc1ccc(C=CC(=O)Nc2ccccc2C(=O)O)cc1OC | inactive |
| O=C(O)Cc1cccc(OCCCN(Cc2cccc(C(F)(F)F)c2Cl)CC(c2ccccc2)c2ccccc2)c1 | 23.5 µM (active) |
| CCC[C@H](N[C@@H](C)C(=O)N1[C@@H]2CCCC[C@H]2C[C@H]1C(=O)O)C(=O)OCC | 9.35 µM (active) |
| CCC[C@@H](NC(=O)[C@@H]1[C@H]2CCC[C@@H]2CN1C(=O)[C@@H](NC(=O)[C@@H](NC(=O)c1cnccn1)C1CCCCC1)C(C)(C)C)C(=O)C(=O)NC1CC1 | 16.6 µM (active) |
| CCOC(=O)c1c(CSc2ccccc2)n(C)c2cc(Br)c(O)c(CN(C)C)c12 | 11.8 µM (active) |
| CO[C@H]1O[C@@H]2O[C@@]3(C)CC[C@@H]4[C@@H](C)CC[C@@H]([C@H]1C)[C@@]24OO3 | 0.833 µM (active) |
